Assay outcomes: PubChem BioAssay, The Scripps Research Institute Molecular Screening Center
PPARg SRC-1 ag: PPARgamma-driven SRC-1 recruitment agonism; AID 631; activation, % at 8 µM; 200,000 tested, 0.41% active; P37231; PPARgamma-SRC-1 coactivator recruitment biochemical assay; in the data active means activation above about 19%;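 further: 0% = DMSO and 100% = reference agonist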
Target sequence (P37231 whole entry, looked up): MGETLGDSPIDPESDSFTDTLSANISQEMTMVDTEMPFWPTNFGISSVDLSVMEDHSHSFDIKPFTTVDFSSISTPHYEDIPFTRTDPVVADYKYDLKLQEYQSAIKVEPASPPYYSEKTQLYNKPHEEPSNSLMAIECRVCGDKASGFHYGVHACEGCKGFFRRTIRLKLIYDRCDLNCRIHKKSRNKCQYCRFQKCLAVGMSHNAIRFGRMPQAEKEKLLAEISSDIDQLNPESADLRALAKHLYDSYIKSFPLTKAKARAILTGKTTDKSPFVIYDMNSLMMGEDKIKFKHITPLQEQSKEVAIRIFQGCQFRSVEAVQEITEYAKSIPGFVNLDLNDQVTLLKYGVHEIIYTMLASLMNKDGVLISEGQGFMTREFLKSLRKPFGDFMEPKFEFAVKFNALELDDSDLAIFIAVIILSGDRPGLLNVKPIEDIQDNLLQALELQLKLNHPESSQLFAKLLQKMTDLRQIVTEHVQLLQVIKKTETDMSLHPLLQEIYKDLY
PPARg SRC-2 ag: promotes SRC-2 coactivator recruitment by human PPARgamma; PPARgamma LBD-SRC-2 recruitment, biochemical; P37231; 200,000 tested, 0.34% active; activation, % at 8 µM; in the data active means activation above about 22%;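 further: 0% = vehicle and 100% = reference agonist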
PPARg SRC3 recr: agonists of human PPARgamma SRC-3 coactivator recruitment; P37231; biochemical PPARgamma/SRC-3 coactivator recruitment assay; activation, % at 8 µM; 200,000 tested, 0.26% active; AID 731; in the data active means activation above about 23%;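 further: 0% = DMSO and 100% = reference agonist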
SRC3 TRFRET art: counter-screen for PPARgamma SRC-3 recruitment agonists: TR-FRET artefact; PPARgamma/SRC-3 format; hits give high values; TR-FRET ratio at 8 µM; 99,000 tested, 0.39% active; AID 1048
SRC1 TRFRET art: counter-screen for PPARgamma SRC-1 recruitment agonists: TR-FRET artefact; TR-FRET ratio at 8 µM; TR-FRET detection artefact counter-screen, emission ratio; hits give high values; AID 1051; 99,000 tested, 0.34% active; in the data active means TR-FRET ratio above about 2300
TR-FRET SRC-2 ct: TR-FRET artefact, counter-screen to PPARgamma/SRC-2 agonist assay; AID 1049; 200,000 tested, 0.4% active; TR-FRET ratio at 8 µM; hits give high values
An asterisk follows results filed as active; . = no result shown. In the library only some 0.9% were active in any assay of this set; here they are far more common. Unless noted, no stated cut-off is given here; in the data, active means TR-FRET ratio above about 2000; inactive means the rest.

SMILES	PPARg SRC-1 ag	PPARg SRC-2 ag	PPARg SRC3 recr	SRC3 TRFRET art	SRC1 TRFRET art	TR-FRET SRC-2 ct
COc1cc(OC)cc(C(=O)NCC(=O)OCC(=O)/C=C2/N(C)c3ccccc3C2(C)C)c1	2	-4	-3	1511	1763	1591
CS(=O)(=O)N1CCN(c2nc(-c3ccccc3)cs2)CC1	4	-1	5	.	.	1400
O=C(COc1ccccc1)Nc1nc(-c2ccc(S(=O)(=O)N3CCOCC3)cc2)cs1	16	12	19	.	.	2563*
Cc1ccc2oc(=O)cc(CN3CCC(C)CC3)c2c1	-3	23*	13	.	.	1609
N#Cc1cc(Oc2cccc3cccnc23)c(-n2nnc3ccccc32)cc1C#N	5	3	5	.	.	1613
Cc1ccc(C(=O)c2cnc3cc4c(cc3c2S(=O)(=O)c2ccccc2)OCCO4)cc1	-7	0	-2	2485*	2238	1863
COc1ccccc1NC(=O)C1=C(C)NC(SCC(=O)c2ccc(C)cc2)=C(C#N)C1c1ccco1 (configuration not stated)	11	9	23	.	.	2554*
CCCCOC(=O)CSc1nc(N)c(C#N)c(-c2ccc(OCC)cc2)c1C#N	56*	-2	-3	.	.	1558
CCN(CC)c1ccc(NC(=O)c2ccccc2F)cc1S(=O)(=O)Nc1ccccc1OC	0	4	5	2056*	1982	1726
COc1cc2[nH]c3c(=O)n4c(nc3c2cc1OC)SCCC4	8	3	3	1750	1750	1589
COc1cnn(-c2ccccc2)c(=O)c1N(C)C	-4	-5	26*	.	.	1421
Cc1cccn2c(=O)c3cc(C(=O)NCCN4CCOCC4)c(=N)n(CCc4ccccc4)c3nc12	7	6	28*	.	.	1506
CC(=O)Nc1cccc(NC(=O)c2ccc(C)c([N+](=O)[O-])c2)c1	9	5	3	1862	2324*	1815
Cc1nc2cc(NC(=O)Nc3ccccc3Cl)ccc2n1C	-2	-9	-1	1481	1667	1489
Cc1nnc(SC(C)C#N)n1-c1ccccc1 (configuration not stated)	2	-1	0	1374	1844	1459
O=C1CCCC2=C1C(c1ccccc1)CC(=O)N2c1ccc(F)cc1F (configuration not stated)	-1	-1	-3	1618	2034	1566
N#Cc1c(N)nc(SCC(=O)NC2CCCCC2)c(C#N)c1-c1ccc(Cl)cc1	43*	4	2	.	.	1518
CC(Sc1nncs1)C(=O)NCC(=O)Nc1ccc(F)c(F)c1F (configuration not stated)	3	7	-4	1499	1704	1407
COC(=O)c1ccc2c(c1)SC1=C(CCCC1=O)N2	12	13	17	.	.	2074*
COc1ccc(C2(CNC(=O)/C=C\c3ccco3)CCCC2)cc1OC	41*	2	-5	.	.	1498
NS(=O)(=O)c1ccc(NC(=S)NCc2ccco2)cc1	-8	-4	-2	1351	1538	1423
Cc1cc(C(=O)OCC(=O)c2ccc3c(c2)OCCO3)c(C)o1	10	3	9	.	.	1561
CCCC(=O)Nc1nnc(-c2ccco2)s1	13	5	7	.	.	1854
C#CCn1c(=NC(=O)c2cc(Cl)sc2Cl)sc2cc(S(N)(=O)=O)ccc21	9	0	6	2182*	2299	2016*
COc1ccc(Nc2nc(S(=O)(=O)c3ccc(C)cc3)c(Cl)s2)cc1	6	3	23*	1860	2100	1709
SMILES	PPARg SRC-1 ag	PPARg SRC-2 ag	PPARg SRC3 recr	SRC3 TRFRET art	SRC1 TRFRET art	TR-FRET SRC-2 ct
COc1ccc(C2CC(c3ccccc3)=NN2C(=O)COC(=O)c2cccc(S(=O)(=O)N3CCOCC3)c2)cc1 (configuration not stated)	12	16	8	2328*	2459*	2061*
COC(=O)c1ccc2c(c1)NC(=O)C(N1CCCC1)S2 (configuration not stated)	0	4	1	.	.	1526
Cc1ccccc1OCC(=O)Nc1sc(C(=O)Nc2cccc(C)c2C)c(C)c1C#N	24*	5	5	.	.	1740
Cc1ccc(-c2csc3ncnc(-n4nnc5ccccc54)c23)cc1	-5	-8	3	2064*	1803	1648
CCc1ccc(OCC(=O)NNC(=O)CSc2ncnc3sc(C)c(C)c23)cc1	54*	11	19	.	.	1696
CCn1cc(CNCc2cn(C)nc2-c2ccc(C3CCCCC3)cc2)cn1	22*	3	0	1641	1896	1699
CCN(CC)C(=O)c1cn(CCC#N)nc1-c1ccc2c(c1)OCCO2	12	5	3	1364	2134	1582
O=C(O)c1cc(NS(=O)(=O)c2ccc(N3CCCCC3)c([N+](=O)[O-])c2)cc(C(=O)O)c1	-1	-5	1	1584	1596	1599
Cc1cc(OCC(=O)Nc2cc(-c3nn4c(C)nnc4s3)ccc2C)ccc1Cl	89*	-5	0	.	.	1568
Cc1nnc(SCC(=O)Nc2cccc(S(=O)(=O)N(C)c3ccccc3)c2)s1	1	-9	-3	1547	1583	1436
O=C(CSc1ccc(Br)c2cccc(Cl)c12)Nc1ccc(S(=O)(=O)Nc2nccs2)cc1	30*	10	12	2321*	2830*	1982*
COc1ccc(OC)c(S(=O)(=O)Nc2cc(C(=O)O)ccc2N2CC3CC(C2)c2cccc(=O)n2C3)c1 (configuration not stated)	14	6	0	1548	2021	1611
O=C(NC(=S)N1CCN(c2ccc(C(F)(F)F)cc2[N+](=O)[O-])CC1)c1cccs1	3	2	4	1753	1937	1651
O=C(COc1cccc(Cl)c1)Nc1nc(-c2ccc(S(=O)(=O)N3CCOCC3)cc2)cs1	11	11	21	.	.	2278*
COc1ccc(-c2noc(-c3ccc(Br)o3)n2)cc1OC	6	-1	36*	.	.	1607
N#Cc1c2c(c(-c3ccccc3Cl)[nH]c1=S)CCCC2	40*	44*	21	2745*	3189*	2762*
CCn1cc(/C=C/C(=O)Nc2c(C)nn(Cc3ccccc3C)c2C)cn1	4	6	-2	1692	1839	1623
Cc1cc2cc3c(cc2nc1SCc1ccc(C(=O)O)cc1)OCCO3	10	12	-6	1655	1728	1513
COCc1cc(C)nc(Nc2ccc(C)cc2C)c1C#N	14	19	14	.	.	1983*
O=C(CCCN1C(=O)c2cccc3cccc(c23)C1=O)NCc1cccs1	-1	9	8	1374	1734	1602
COC(=O)/C=C1\N/C(=N\c2nc(C)cc(C)n2)N(c2ccc(C)c(C)c2)C1=O	-2	-8	-4	1485	1770	1539
CC(C)c1ccc(C2CC(c3ccc(Br)cc3)=NN2C(N)=S)cc1 (configuration not stated)	6	7	8	1878	2207	1708
